Screening results: PubChem, several laboratories
TIM10 inh – growth inhibitors of isogenic TIM10 control yeast, primary screen, counter-screen for tim10-1 yeast inhibitor project, luminescence, uHTS; 1.4% of 330,000 active; S. cerevisiae TIM10 strain growth, BacTiter-Glo luminescence, 24 h; AID 463195, 2010; inhibition, % at 10 µM;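 active means inhibition of 40% or more at the single tested concentration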;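 further: wild-type TIM10 isogenic control strain grown at permissive 25 °C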
NALP1 inh – NALP1 inflammasome inhibitors in reconstituted yeast, colorimetric, S. cerevisiae, triplicate retest | S. cerevisiae NALP1/ASC/caspase-1 growth, X-gal OD620, 72 h | 0.61% of 280,000 active | inhibition, % at 10 µM; in the data active means inhibition mostly above about 24%, no sharp cut-off; inactive means mostly below about 32%
SKKanGAS inh – S. pyogenes SKKanGAS growth inhibitors in kanamycin, primary screen, streptokinase expression inhibitor project, SKKanGAS strain, BacTiter-Glo luminescence | 1.3% of 300,000 active | AID 1662, 2009 | inhibition, % at 7.5 µM | 6 h;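 active means mean replicate score, as percent of positive control median, at least 50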;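 further: strain carries kanamycin resistance gene driven by streptokinase promoter and grows in 40 µg/ml kanamycin; loss of luminescence reflects streptokinase promoter inhibition or plain growth inhibition; 0% = median of DMSO wells and 100% = positive control at its reference dose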
tim10-1 inh – growth inhibitors of tim10-1 mutant yeast, primary screen, luminescence, uHTS. AID 463190, 2010. S. cerevisiae tim10-1 ts strain growth, BacTiter-Glo, 24 h. inhibition, % at 20 µM. 2.2% of 330,000 active;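 active means inhibition of at least 40%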;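 further: mutant grown at 25 °C; 0% = DMSO wells with yeast and 100% = wells holding no yeast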
NLRP3 yeast inh – NALP3 inflammasome inhibitors in reconstituted yeast, primary screen, luminescence, uHTS; Yeast reconstituted NLRP3/ASC/caspase-1, beta-gal luminescence, 24 h; inhibition, % at 10 µM; 0.39% of 330,000 active;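 active means inhibition of 50% or more; inactive means inhibition below 50%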;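 further: plate controls were induced DMSO wells for no effect and uninduced yeast grown without galactose for full effect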
tim23-1 inh – growth inhibitors of tim23-1 mutant yeast, primary screen, luminescence, uHTS | S. cerevisiae tim23-1 growth, BacTiter-Glo luminescence, 24 h | inhibition, % at 20 µM | 1.3% of 330,000 active;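 active means growth inhibition of the mutant yeast at or above 50%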;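 further: temperature-sensitive mutant grown at 25 °C; plate controls were DMSO-treated mutant yeast for no effect and medium wells lacking yeast for full effect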
tim10-1 conf – growth inhibitors of tim10-1 mutant yeast, confirmation, single concentration, luminescence, S. cerevisiae | 56% of 7,400 active | shares compounds with tim10-1 inh | inhibition, % at 20 µM | S. cerevisiae tim10-1 ts strain growth, BacTiter-Glo, 24 h;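 active means inhibition of yeast growth at or above a set limit in either of two repeat tests at 20 µM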;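 further: tim10-1 mutant grown at permissive 25 °C to find synthetic lethal compounds; 0% = DMSO yeast wells and 100% = medium wells without yeast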
TIM10 conf – growth inhibitors of wild-type TIM10 yeast, confirmation, counter-screen for tim10-1 synthetic lethality project, single concentration, luminescence, S. cerevisiae. 63% of 4,600 active. shares compounds with TIM10 inh. AID 463215, 2010. S. cerevisiae tim10 strain growth, BacTiter-Glo luminescence, 24 h. inhibition, % at 10 µM;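 active means inhibition of yeast growth at or above a set limit in either of two replicates at 10 µM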;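 further: this counterscreen used the strain with wild-type TIM10; 0% = yeast with DMSO and 100% = medium wells lacking yeast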
tim23-1 conf – tim23-1 mutant yeast growth inhibitors, confirmation, luminescence, single concentration; shares compounds with tim23-1 inh; S. cerevisiae tim23-1 growth, BacTiter-Glo luminescence, 24 h; inhibition, % at 20 µM; 83% of 4,400 active; AID 463218, 2010;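 active means inhibition above about 39% in either of two replicate wells at 20 µM, limit read from the data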;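 further: temperature-sensitive tim23-1 mutant grown at 25 °C; 0% = DMSO wells with yeast and 100% = medium wells without yeast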
Active calls of the source: *; · = no result given. Shown are actives, neighbours in structure and some others; about 4.9% of the full set was active somewhere.

SMILES | TIM10 inh | NALP1 inh | SKKanGAS inh | tim10-1 inh | NLRP3 yeast inh | tim23-1 inh | tim10-1 conf | tim23-1 conf | others
COc1ccc(-c2nn(CCC#N)cc2C=C(C#N)C#N)cc1 | 30 | · | 1 | 17 | 13 | 28 | · | ·
O=C(NC1=NCCS1)c1cc(-c2ccc(F)cc2)nc2ccccc12 | 51* | 16 | 1 | 50* | 20 | 59* | 51* | 60* | TIM10 conf=-8
Cc1ccc(/C(N)=N/OC(=O)c2cc(-c3ccccc3)nc3ccccc23)cc1 | 86* | 16 | -3 | 70* | 1 | 84* | 64* | 80* | TIM10 conf=86*
Cc1ccc(C(C)(C)C)cc1S(=O)(=O)N1CCC(C(=O)N2CCN(c3ccc(O)cc3)CC2)CC1 | 3 | · | · | -25 | 17 | 27 | · | ·
Cc1ccc(-n2cc(-c3ccccc3)c3c(=O)[nH]cnc32)cc1 | 49* | -42 | 5 | 48* | -77 | 57* | 32* | 43* | TIM10 conf=-39
CCN(CC)S(=O)(=O)c1ccc2c(c1)N(CC(=O)N1CCCC1)C(=O)CO2 | 3 | 7 | -4 | 10 | 12 | 9 | · | ·
CNC(=O)c1ccc(CN(C)CC(=O)Nc2ccccc2C(=O)NC2CC2)cc1 | 6 | · | · | 2 | -16 | -7 | · | ·
COc1c2c(nc3occc13)C(CC=C(C)C)(OC)C(O)CC2 (configuration not stated) | 34 | -102 | 13 | 25 | 7 | 22 | · | ·
CCCC(=O)Nc1cc(C)c(NC(=O)c2cccs2)cn1 | 1 | 1 | -19 | -16 | 3 | 16 | · | ·
N/C(=N\OC(=O)CCC1CCCC1)c1ccc(Cl)cc1 | 79* | 18 | -7 | 61* | 10 | 59* | 61* | 65* | TIM10 conf=73*
CCC1CSC(Nc2ccc(C(=O)/C=C/c3ccc(Br)cc3)cc2)=N1 (configuration not stated) | 50* | 18 | -5 | 45* | 13 | 54* | 51* | 55* | TIM10 conf=48*
O=C(Nc1ccc(S(=O)(=O)Nc2ncccn2)cc1)C1=COCCO1 | 2 | · | -2 | -19 | 17 | -21 | · | ·
Cc1cc2nc(NCCCO)n(CC(=O)c3cc(C(C)(C)C)c(O)c(C(C)(C)C)c3)c2cc1C | 6 | · | · | -2 | 14 | -19 | · | ·
CCOc1ccccc1NC(=O)C(OC(=O)c1ccc(CC)cc1)c1ccccc1 (configuration not stated) | 29 | 26 | 13 | 19 | 7 | 20 | · | ·
O=C(NC(=S)Nc1ccccc1Br)C1CCC1 | 38 | 10 | 2 | 40* | 20 | 58* | 25 | 40*
Cc1oc2c(c1C(=O)c1ccccc1)C(=O)C(=O)c1ccccc1-2 | 51* | 7 | 34 | 56* | 16 | 68* | 50* | 67* | TIM10 conf=53*
O=C(Nc1ccc(C(=O)NCc2ccccc2)cc1)C1=CSCCO1 | 3 | 6 | -3 | 30 | 3 | 26 | · | ·
N/C(=N\OC(=O)Nc1ccc(Cl)cc1)c1ncc(C(F)(F)F)cc1Cl | 69* | 0 | -12 | 53* | 3 | 75* | 64* | 73* | TIM10 conf=80*
CC1=NN(c2ccccc2)C(=O)/C1=C\c1cn(CCC#N)nc1-c1ccc(Cl)cc1 | 54* | 27 | 1 | 43* | 13 | 54* | 31 | 51* | TIM10 conf=38*
Cn1cccc1/C=C1\CCc2ccccc2C1=O | 13 | 0 | 19 | 8 | 22 | 35 | · | ·
CCn1c(=O)c(C(=O)Nc2ccccc2)c(O)c2ccccc21 | -24 | 9 | 2 | -27 | 18 | 2 | · | ·
O=[N+]([O-])c1cc(F)c2cccnc2c1O | -15 | 27 | 40 | 4 | 0 | -30 | · | ·
O=c1c2cc(N3CCOCC3)ccc2[nH]c(=S)n1Cc1ccc(Cl)cc1 | 10 | -11 | 20 | 35 | 15 | 30 | · | ·
N/C(=N\OC(=O)c1cccc(Cn2cc(C(F)(F)F)ccc2=O)c1)c1ccc(Cl)cc1 | 3 | -7 | 0 | 44* | -12 | 51* | 56* | 60*
Cc1ccc2c(c1)CCCN2C(=O)c1cccs1 | -2 | · | -4 | 26 | 36 | -2 | · | ·
SMILES | TIM10 inh | NALP1 inh | SKKanGAS inh | tim10-1 inh | NLRP3 yeast inh | tim23-1 inh | tim10-1 conf | tim23-1 conf | others
COc1ccc(C(=O)NCCc2cnc[nH]2)cc1OC | 4 | 12 | -1 | 1 | 3 | 0 | · | ·
NNc1nc(-c2ccccc2)cc(-c2ccccc2)n1 | 49* | 0 | 16 | 43* | 18 | 55* | 48* | 56* | TIM10 conf=11
COc1ccccc1CNC(=O)/C(C#N)=C/c1ccc(OC)c(OC)c1OC | 24 | -4 | -9 | 46* | 14 | 53* | 45* | -23
O=C(CSCc1nc2ccccc2[nH]1)Nc1ccc2ccccc2c1 | -12 | 0 | -2 | 11 | 11 | -8 | · | ·
CCCCN(C(=O)c1cccc(S(=O)(=O)N2CC(C)OC(C)C2)c1)c1c(N)n(CC(C)C)c(=O)[nH]c1=O (configuration not stated) | -3 | 25 | -5 | -12 | 12 | -12 | · | ·
C/C(=N/NS(=O)(=O)c1ccc(C)cc1C)c1c[nH]c2ccccc12 | 17 | 7 | 11 | 25 | 6 | 26 | · | ·
O=C(Nc1ccccc1O)c1cccc(S(=O)(=O)Nc2ccccc2O)c1 | -11 | · | -7 | -27 | 1 | 15 | · | ·
COc1ccccc1CNC(=O)COc1cccnc1[N+](=O)[O-] | 14 | 6 | 0 | -7 | 22 | 0 | · | ·
O=C(/C(=C/O)N=Nc1ccccc1)c1ccc(Cl)cc1 | 58* | 26* | -3 | 65* | 8 | 79* | 49* | 39* | TIM10 conf=56*
O=C(Oc1ccccc1C(=O)Nc1ccccc1)c1ccc(Br)c([N+](=O)[O-])c1 | 52* | 30 | 3 | 47* | 47 | 61* | 51* | 74* | TIM10 conf=35*
C[C@@]12CCC=C[C@H]1[C@H](c1ccccc1Br)N(Cc1ccccc1)C2=O | 40* | · | · | 43* | · | 63* | 51* | 55* | TIM10 conf=48*
O=C(NC(=S)NNC(=O)c1ccccc1[N+](=O)[O-])c1ccccc1 | 51* | 6 | 24 | 41* | 0 | 50* | 52* | 53* | TIM10 conf=56*
Cc1onc(-c2ccccc2Cl)c1C(=O)N1C=CC(C(F)(F)Cl)=NCC1 | 3 | -7 | -6 | 14 | 33 | 22 | · | ·
CCc1cccc2sc(N(CCCN3CCOCC3)C(=O)CS(=O)(=O)c3ccccc3)nc12 | 21 | · | 42 | 21 | 12 | 30 | · | ·
